Assay results reported in PubChem BioAssay AID449764 (Southern Research Specialized Biocontainment Screening …, 2010).
Among all 2,300 compounds or so, about 1,700 (74%) were called active. So high a share suggests a set chosen from earlier hits. This is one part of the list. Potency and affinity values are given separately. A number with no mark means an inactive call. The rule behind the calls is not given here.

Assay: Confirmatory growth inhibition assay, Mycobacterium tuberculosis H37Rv, absence of glycerol (AID 449764);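 note: growth read after 7 days of incubation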
Settings: no glycerol; series mostly up to 100 µM; inhibition: at the top concentration

Compared with N/C(Cc1ccc([N+](=O)[O-])cc1)=N\OC(=O)c1ccc2ccccc2c1, Cc1ccc(C(=O)O/N=C(\N)c2ccc(Br)cc2)cc1C is higher in “inhibition” value: -1.93% for the first, 4.69% for the second.

Compared with COc1ccc(OC(=O)c2cc3cc(Cl)ccc3oc2=O)cc1, COc1ccc(N=Cc2c(O)cc(C)oc2=O)cc1 is lower in “inhibition” value: -0.49% for the first, -5.32% for the second.

Compared with Cc1cccc(C)c1OCC(=O)Nc1cccc(-c2nnc(-c3ccccc3)o2)c1, Cc1cc(N2CCN(C(=O)Nc3ccccc3C#N)CC2)c2ccccc2n1 is lower in “inhibition” value: 9.51% for the first, 5.5% for the second.

Compared with O=C(Nc1nc2c(s1)CCCC2)c1cc(-c2ccc3c(c2)OCO3)nc2ccccc12, O=C(O)c1ccccc1C(=O)NNc1ccc(Cl)cc1Cl is higher in “inhibition” value: 0.44% for the first, 0.63% for the second.

First: COc1ccc(N=N/C(=C\O)C(=O)c2cccs2)cc1
Second: COc1ccc(N=Cc2c[nH][nH]c2=O)cc1
The “inhibition” value of the first is lower: -1.6% for the first, 1.31% for the second.

Compared with CCOCCCNS(=O)(=O)c1ccc(NC(=O)N2c3ccccc3Sc3ccccc32)cc1, COc1ccc(N=Cc2c(OC)ccc3ccccc23)cc1 is lower in “inhibition” value: -3.66% for the first, -15.2% for the second.

Going from CCOc1ccc(NC(=O)N(C2CCCCC2)C(C)c2ccncc2)cc1 (stereo not given) to CCOc1ccc(N=CC2=C(O)CC(c3ccco3)CC2=O)cc1 (stereo not given), the “inhibition” value falls from -3.13% to -4.94%.

First: CCOc1ccc(N=C(NC#N)SCC(=O)NC2CC2)cc1
Second: C#CCCc1cscc1/C=[N+](\[O-])c1ccc(C(=O)OCC)cc1
The “inhibition” value of the first is higher: 3.09% for the first, -6.58% for the second.

Going from C=CCN1CC[C@]23c4c5ccc(O)c4O[C@H]2/C(=N/NC(=O)c2ccccc2)CC[C@@]3(O)[C@H]1C5 to O=C(c1n[nH]c(=O)c2ccccc12)N1CCN(C2c3ccccc3-c3ccccc32)CC1, the “inhibition” value rises from -1.3% to 4.65%.

Going from Cn1c(N)c(C(=O)COC(=O)c2ccc([N+](=O)[O-])o2)c(=O)n(C)c1=O to COCCN=C1Sc2nc3ccc(C)cc3cc2CN1Cc1ccco1, the “inhibition” value rises from -10.6% to 8.95%.
